# Records with an inconclusive call do not appear. Activity calls are given as the source filed them. How the source made its calls: active means hit-call score of the fitted dose curve at least 0.9, where 1 is the maximum; inconclusive means response in the unintended direction; inactive means score below 0.9.
# System: zebrafish Peroxisome Proliferator-activated Receptor gamma (PPARg), gene 557037
# Assay: ATG_zfPPARg_EcoTox2: Attagene TRANS-FACTORIAL EcoTox-2 HepG2 Assay for zebrafish Peroxisome Proliferator-activated Receptor gamma (PPARg)
# Procedure: ATG_EcoTox2 is a cell-based, multiplexed assay created by modifying the existing Attagene TRANS-FACTORIAL system to include a panel of nuclear receptors from some or all the following species: human (Homo sapiens), african clawed frog (Xenopus laevis), rainbow trout (Oncorhynchus mykiss), japanese medaka (Oryzias latipes), and zebrafish (Danio rerio). The ECOTOX2-FACTORIAL format uses HepG2, a human liver cell line, with measurements taken at 24 hours after chemical dosing in a 24-well plate. ATG_zfPPARg_EcoTox2 is one of 29 assay components calculated in the ATG_EcoTox2 assay. It is designed to make measurements of mRNA induction, a form of inducible reporter, as detected with fluorescence intensity signals by Reverse transcription polymerase chain reaction (RT-PCR) and Capillary electrophoresis technology.The assay endpoint ATG_zfPPARg_EcoTox2 was analyzed in the positive analysis fitting direction relative to DMSO as the negative control and baseline of activity. Using a type of inducible reporter, measures of mRNA for gain-of-signal activity can be used to understand the reporter gene at the transcription factor-level as they relate to the gene PPARg. Furthermore, this assay endpoint can be referred to as a primary readout, because this assay has produced multiple assay endpoints where this one serves a reporter gene function. To generalize the intended target to other relatable targets, this assay endpoint is annotated to the nuclear receptor intended target family, where the subfamily is non-steroidal.
# Human liver HepG2 cells are transiently transfected with multiple reporter transcription units (MRTUs) in 6-well plates using FuGene 6 reagent (Roche; 3 ml FuGene/1 mg DNA). The MRTU constructs are regulated by a cis-regulating element (promoter). Each RTU expresses a GAL4-UAS that regulates the transcription of a nearby target reporter gene sequence. A major difference between the CIS and TRANS system is that in CIS activities of endogenous TFs are measured, whereas the TRANS assay evaluates changes in activities of exogenous, chimeric NR-Gal4 proteins. […] At the end of 24 hour incubation, total RNA was isolated using TriZol reagent (Invitrogen). The isolated RNA is then reverse-transcribed using oligo(dT) primer and Mo-MLV reverse transcriptase (Invitrogen) with DNAse I (Ambion) treatment for 30 min. The one-tenth of the produced cDNA was amplified by PCR using Taq DNA polymerase (Invitrogen) and two reporter sequence-specific primers. The PCR products were fluorescently labeled by primer extension with 6-arboxyfluorescein (6-FAM) 5'-labeled reporter sequence-specific primer (2 min at 95 C, 20 s at 68 C and 10 min at 72 C) and these products were digested with 5U of HpaI (New England Biolabs) for 2h at 37 C. The fragments were purified using Qiaquick PCR columns (Qiagen), analyzed on an ABI 3130xL genetic analyzer (Applied Biosystems) with peak positions identified by using a set of X-rhodamine (ROX)-labeled MapMarker1000 molecular weight standards (BioVentures). The raw capillary electrophoresis data was processed using Attagraph software (Attagene).
Compound,outcome,AC50
Cc1ccc(C)c(OCCCC(C)(C)C(=O)O)c1,inactive,–
C=C(c1ccc(C(=O)O)cc1)c1cc2c(cc1C)C(C)(C)CCC2(C)C,–,2.23 µM (active)
C[C@]12C=CC(=O)C=C1CC[C@@H]1[C@@H]2C(=O)C[C@@]2(C)[C@H]1CC[C@]2(O)C(=O)CO,inactive,–
Cc1cccc(Nc2cc(Cl)nc(SCC(=O)O)n2)c1C,inactive,–
CN(CCOc1ccc(CC2SC(=O)NC2=O)cc1)c1ccccn1 (stereo not given),inactive,–
CC(C)(Oc1ccc(Cl)cc1)C(=O)O,inactive,–
Cc1c(C)c2c(c(C)c1O)CCC(C)(COc1ccc(CC3SC(=O)NC3=O)cc1)O2 (stereo not given),inactive,–
CC(C)OC(=O)C(C)(C)Oc1ccc(C(=O)c2ccc(Cl)cc2)cc1,inactive,–
C[C@@H]1C[C@H]2[C@@H]3CCC4=CC(=O)C=C[C@]4(C)[C@@]3(F)[C@@H](O)C[C@]2(C)[C@@]1(O)C(=O)COP(=O)(O)O,inactive,–
Cc1nc(-c2ccc(C(F)(F)F)cc2)sc1C(=O)NCc1ccc(OC(C)(C)C(=O)O)cc1,–,21.3 µM (active)

# — PubChem BioAssay AID2284366 (EPA ToxCast)
